High-throughput results (PubChem)
RBX1-CUL1 inh – inhibitors of human ROC1-CUL1 ubiquitin ligase activity | E3 ubiquitin-protein ligase RBX1 (Homo sapiens) + Cullin-1 (Homo sapiens), P62877+Q13616 | in vitro K48 di-Ub FRET, acceptor:donor ratio, 45 min | inhibition, % at 10 µM | hit rate 0.6% among 140,000; in the data active = inhibition above about 25%
Target sequence (P62877 whole entry, looked up): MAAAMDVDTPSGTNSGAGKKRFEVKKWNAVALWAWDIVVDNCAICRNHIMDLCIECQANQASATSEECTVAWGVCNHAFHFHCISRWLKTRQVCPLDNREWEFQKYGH
Target sequence (Q13616 whole entry, looked up): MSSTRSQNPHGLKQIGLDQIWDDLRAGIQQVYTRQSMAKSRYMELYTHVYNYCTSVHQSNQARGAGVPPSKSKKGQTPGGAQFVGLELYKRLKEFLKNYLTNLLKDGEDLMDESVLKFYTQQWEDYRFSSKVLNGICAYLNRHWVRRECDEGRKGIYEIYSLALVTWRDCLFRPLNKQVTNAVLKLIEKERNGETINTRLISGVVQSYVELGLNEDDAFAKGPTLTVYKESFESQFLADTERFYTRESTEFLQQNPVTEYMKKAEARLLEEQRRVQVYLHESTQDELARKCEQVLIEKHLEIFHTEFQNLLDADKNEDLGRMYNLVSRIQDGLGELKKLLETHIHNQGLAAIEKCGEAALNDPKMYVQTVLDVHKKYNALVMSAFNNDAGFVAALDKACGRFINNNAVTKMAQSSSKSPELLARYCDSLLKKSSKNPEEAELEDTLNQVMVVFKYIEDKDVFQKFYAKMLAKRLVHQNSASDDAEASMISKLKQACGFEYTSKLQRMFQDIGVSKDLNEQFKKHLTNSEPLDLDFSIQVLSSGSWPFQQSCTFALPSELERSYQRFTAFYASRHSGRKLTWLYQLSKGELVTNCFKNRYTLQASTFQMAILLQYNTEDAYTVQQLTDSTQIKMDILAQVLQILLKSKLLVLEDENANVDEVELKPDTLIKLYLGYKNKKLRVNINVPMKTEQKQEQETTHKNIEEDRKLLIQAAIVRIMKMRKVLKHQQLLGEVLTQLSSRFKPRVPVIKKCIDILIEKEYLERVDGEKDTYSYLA
Hits are given with their value; - = inactive. The entries come from a sample that favours hits as a whole.

SMILES	RBX1-CUL1 inh
CCCCCCCC1=NN2C(=N)/C(=C/c3ccccc3C)C(=O)N=C2S1	-
CCN(CC)CC(O)COc1cc(CN2CCC(CO)CC2)ccc1OC (centres undefined)	-
Oc1ccc(C2Oc3ccccc3C3CC(c4cccs4)=NN32)cc1 (centres undefined)	-
CCOc1cc(C2NN=C(c3ccccc3)S2)ccc1OCc1ccccc1 (centres undefined)	-
Cc1cc(=O)[nH]c(SCC(=O)c2ccc(O)c(O)c2)n1	-
COc1cc(C(=O)Nc2ccc(S(N)(=O)=O)cc2)c(Br)c(OC)c1OC	-
COc1ccc(CNc2c(F)c(F)c3nc4snc(C)c4cc3c2F)cc1	-
O=C(O)c1cccc(N=C2C(=O)N(c3ccc(Cl)cc3Cl)C(=O)C2Cl)c1 (centres undefined)	-
CCC1(N)C(=O)c2ccccc2C1=O	-
O=C(O)c1cc2c3c(c1)C1CC=CC1C(c1ccc(Br)cc1)N3CC1CC=CC21 (centres undefined)	102
Cn1nnnc1Sc1ccc([N+](=O)[O-])c(Sc2nnnn2C)n1	32
CCCc1cc(C(=O)Nc2ccccc2Br)n(C)n1	-
CCCCc1ccc(Nc2csc(N)n2)cc1	-
CN1CCCC(C(=O)NCc2cccnc2N(C)CCc2ccccn2)C1 (centres undefined)	-
CCN=C1CC=CC=C(C(=O)/C=C/c2ccccc2OC)C1=O	87
COc1ccc(-c2ccc(OC)c(OC)c2OC)c(OC)c1OC	-
CCOc1ccc(C(=O)C2C(=O)C(=O)N(Cc3cccnc3)C2c2cccc(OCC)c2)cc1 (centres undefined)	-
CCOc1cc(/C=C2/SC(=S)N(C(CCC(=O)O)C(=O)O)C2=O)ccc1O (centres undefined)	-
CCN=C1CC=CC=C(C(=O)/C=C/c2ccc(C(F)(F)F)cc2)C1=O	-
Cc1nc(SCC(=O)Nc2ccc3ccccc3c2)c2c3c(sc2n1)CCCC3	-
CCOc1cc(/C=C2/C(=O)N(c3cccc(C(F)(F)F)c3)N=C2C)ccc1OCc1ccccc1	-
CC(=O)N1CCN(c2ccccc2F)CC1	-
COCCN1C(=O)NC(Cc2ccccc2Cl)(C2CCN(C(=O)c3ccc(C)c(C)c3)CC2)C1=O (centres undefined)	-
O=C(O)C1(C(=O)O)C2C3C4CC5C6C4C2C6C1C53 (centres undefined)	-
S=c1[nH]nc(-c2ccccc2)n1/N=C/c1cc(Br)c(I)o1	-
SMILES	RBX1-CUL1 inh
O=C(O)c1ccc(/C=c2/sc3n(c2=O)C(c2cccs2)C2=C(N=3)c3ccccc3CC2)cc1 (centres undefined)	56
Cc1ccc(C(=O)Nc2sc3c(c2C(=O)O)CCCC3)cc1	47
COC(=O)c1cc(NC(=O)Cc2cccs2)ccc1O	-
COc1cccc(/C=C2\SC(=Nc3ccc(C)c(Cl)c3)NC2=O)c1OCC(=O)O	97
Cc1nc(CN)cc(N2CCC(c3nc(C(C)C)no3)CC2)n1	-
N#CC1C(=N)S/C(=C/c2ccco2)C1=N (centres undefined)	-
CC12CCC(C(=O)Nc3ccccc3)(c3nc4ccccc4nc31)C2(C)C (centres undefined)	-
CCN(CC)c1ccc(Nc2nc(Cl)nc(Nc3ccc(N(CC)CC)cc3)n2)cc1	-
Cc1ccc(Cl)cc1NS(C)(=O)=O	-
Cc1ccc(NC(=O)CN2C(=O)C3(NC(CC(C)C)C4C(=O)N(c5ccccc5)C(=O)C43)c3ccccc32)cc1 (centres undefined)	-
Cc1cc(/C=C2/SC(=O)N(CC(=O)Nc3ccccc3F)C2=O)c(C)n1C	-
Cc1ccccc1NC(=O)CN1C(=O)S/C(=C\c2ccc(-c3cccc(C(=O)O)c3C)o2)C1=O	-
O=C1NCCN(CCCc2ccccc2)C1CC(=O)N1CCCN(c2ncccn2)CC1 (centres undefined)	-
Cc1cccc2c(C(=O)O)cc(-c3ccc(-c4ccccc4)cc3)nc12	-
O=C(O)CSC1=C(SCC(=O)O)C(=O)C(SCC(=O)O)=C(SCC(=O)O)C1=O	102
Cc1ccc2c(Cl)c(C(=O)N3CCN(c4ccccc4)CC3)sc2c1	-
CC(C)C(=O)Nc1ccc2c(c1)OCO2	-
CCOc1cc(Br)c(Br)c(/C=C2\SC(=S)N(CC(=O)O)C2=O)c1O	28.4
COc1ccc(CNC(=O)CSc2ncc3c(n2)-c2cc(Cl)ccc2N(Cc2ccccc2)S3(=O)=O)cc1	-
CCc1noc(C)c1C(=O)Nc1ccc(I)cc1	-
CCN(CC)CN1C(=O)S/C(=C/c2ccc(N(CC)CC)cc2)C1=O	-
Cc1cc(/C=C2\SC(=Nc3ccc(Cl)cc3)NC2=O)c(C)n1-c1cc(C(=O)O)cc(C(=O)O)c1	100
CCn1cc(C(=O)O)c(=O)c2cc(F)c(N3CCN(C(=O)c4ccc(C)cc4)CC3)cc21	-
Cc1ccc(C)n1-c1ccc(C(N)=O)cc1	-
Cc1ccc(-c2ccccc2)n1-c1cccc(C(=O)O)c1	-
SMILES	RBX1-CUL1 inh
N#C/C(=C\c1ccc([N+](=O)[O-])o1)c1nc(-c2ccc(F)cc2)cs1	-
Cc1cccc2c(C(=O)N(C)C)cc(-c3cnn(Cc4ccccc4)c3)nc12	-
CN1C(=O)C(=NC2CCCCC2)C2c3ccccc3C(=O)c3cccc1c32 (centres undefined)	-
Cc1cccc(NC(=O)CN(CCc2ccccc2)S(=O)(=O)c2ccc(Br)cc2)c1	-
CCN=C1CC=CC=C(C(=O)/C=C/c2ccc(Cl)c(Cl)c2)C1=O	62
O=C1/C(=C\c2ccc(-c3ccc(Cl)c(Cl)c3)o2)SC(=Nc2ccccc2)N1Cc1ccco1	-
CC(/C=C1\SC(=S)N(NC(=O)c2cccc(O)c2)C1=O)=C\c1ccccc1	-
Cc1ccc(C(=O)O)cc1-n1c(C)ccc1-c1ccccc1	-
Cc1nn(-c2ccccc2)c(Cl)c1C1c2c(n[nH]c2-c2ccc(Br)cc2)OC(=N)C1C#N (centres undefined)	-
CCN=C1CC=CC=C(C(=O)/C=C/c2ccc(Br)cc2)C1=O	86
Cc1ccc(NC(=O)CSc2ncnc3sc4c(c23)CCCC4)c(Br)c1	-
C=CCOc1c(Br)cc(CNc2ccc(C(=O)O)cc2)cc1OCC	-
O=C1S/C(=C\c2cc(Cl)c(O)c(Cl)c2)C(=O)N1c1cccc(Cl)c1	-
O=C1CC(=O)c2sc3nc(-c4cccs4)cc(-c4ccc(F)cc4)c3c2N1	26
CNc1ncnc(Sc2c(Br)c(=O)n(C)c(=O)n2C)c1N	81
COc1ccc(-c2csc(Sc3cc4cccc(OC)c4oc3=O)n2)cc1	-
COc1cc(Br)cc(/C=C2\C(=O)NN(c3ccc(C)c(Cl)c3)C2=O)c1O	43
O=C(N/N=C/c1ccc(Br)cc1)c1n[nH]c2c1CCCC2	-
O=C(CN1C(=O)S/C(=C\c2ccc(Cl)cc2)C1=O)Nc1ccc(C(=O)O)cc1	-
CC(=O)c1cc2c(cc1NC(=O)c1ccc(Oc3ccccc3)cc1)OCO2	-
COc1cc(CN2CCCC(N(C)Cc3ccccc3)C2)cc(OC)c1O (centres undefined)	-
Cc1ccc(CN2CCN(C3CCN(C(C)C)CC3)C(CCO)C2)o1 (centres undefined)	-
N#Cc1ccc(/C=C2/SC(=Nc3ccccc3)N(Cc3ccc(C(=O)O)cc3)C2=O)cc1	-
O=C1CSC2=NC3=C(CCC/C3=C\c3ccc(Br)cc3)C(c3ccc(Br)cc3)N12 (centres undefined)	-
O=C(N1CCN(c2ccc([N+](=O)[O-])cc2Cl)CC1)C(Cl)(Cl)Cl	-
COc1ccccc1NC(=O)CSc1ncc2c(n1)-c1cc(Cl)ccc1N(C)S2(=O)=O	-
O=C(O)c1ccc(C2Nc3ccccc3-c3nnc(SCc4ccc(Cl)cc4)nc3O2)cc1 (centres undefined)	26
COC(=O)C(NC(=O)c1ccc(C)cc1)(Nc1ccccn1)C(F)(F)F (centres undefined)	-
COc1ccc(/C=C2\C(=O)N(Cc3ccco3)C(=O)N(C(C)C)C2=O)c(OC)c1	101
